Laboratory results: PubChem BioAssay
Unmarked numbers belong to inactive results.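 Rule for the calls: active = viability at or below 10% of carrier control in both of two separate runs; inconclusive = viability at or below 10% in only one of the two runs; inactive = the rest.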

Test: reduced viability of SK-BR-3 breast cancer cells – cell-based, 24 h, human, pilot screen (AID 572);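 note: compound exposure lasted between 18 and 24 h rather than exactly 24 h; 100% = carrier-treated control wells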
Conditions: SK-BR-3 viability, CellTiter-Glo luminescence, at 10 µM, active compounds read low

Row | SMILES | viability
1 | CCn1c(=O)cc(SCC(=O)Nc2cccnc2)c2ccccc21 | 91.5%
2 | c1ccc2c(c1)CNc1ccccc1C2 | 97.5%
3 | O=C(Nc1cccc(C(F)(F)F)c1)c1ccco1 | 129%
4 | CCC(c1nnc(SCC(=O)NCC2CCCO2)n1Cc1ccccc1)N(C)C (stereo not given) | 98.5%
5 | COC(=O)c1cc(Br)c(=O)n(-c2ccc(OC)cc2)c1 | 96.5%
6 | COc1cccc(OCc2nc3ccccc3[nH]2)c1 | 86.5%
7 | O=c1c2c(-c3ccccc3)csc2nc2n1CCC2 | 81%
8 | COc1cccc(C(=O)CN2CCC(NC(=O)NC3CCCCC3)CC2)c1 | 92%
9 | COc1ccc(OC)c(C(=O)COC(=O)c2cc(C)oc2C)c1 | 112%
10 | O=C(Nc1ccccc1C(=O)N1CCN(c2ccccc2)CC1)c1ccco1 | 96%
11 | Cc1ccc(C(c2nnnn2CCC(C)C)N2CCN(C)CC2)cc1 (stereo not given) | 90.5%
12 | COC(=O)C(C)Oc1ccc2c3c(c(=O)oc2c1)CCCCC3 (stereo not given) | 90%
13 | COc1ccccc1N1CCN(C(=O)c2ccc(S(=O)(=O)N3CCCCCC3)cc2)CC1 | 89.5%
14 | COc1ccc(CCNC(=O)CC2COc3ccccc3O2)cc1OC (stereo not given) | 102%
15 | Cc1cccc(-c2noc(CCC(=O)Nc3ccccc3)n2)c1 | 106%
16 | C=CCn1c(=O)/c(=C/c2ccc(O)cc2)s/c1=C(/C#N)c1nnc2n1CCCCC2 | 93.5%
17 | O=C(NCCCNC1CCCCC1)c1ccc(/C=N/O)nc1 | 84%
18 | O=C(CSc1nnnn1-c1ccccc1)c1cc2ccccc2oc1=O | 95.5%
19 | Cc1ccc(Nc2nc(N)nc(CN3CCCCCC3)n2)cc1 | 79.5%
20 | c1cncc(-c2nnc(-c3ccco3)o2)c1 | 106%

Row | SMILES | viability
21 | COc1ccc(OC)c(C2=NOC(C(=O)NCCN3CCOCC3)C2)c1 (stereo not given) | 107%
22 | C/C(=N\O)C(C)/[N+]([O-])=C/c1nc(C)c(C)n1O (stereo not given) | 95.5%
23 | COc1ccc(CNC(=O)c2cc(-c3ccc(OC)c(OC)c3)on2)cc1 | 116%
24 | C=CCOc1ccc(/C(O)=C2\C(=O)C(=O)N(CCOC)C2c2cccnc2)cc1 (stereo not given) | 99%
25 | C=CCN1C(=O)/C(=C2\SC(N3CCOCC3)=NC2=O)c2cc(Br)ccc21 | 82.5%
26 | COc1ccccc1Nc1nc2ccccc2[nH]1 | 92%
27 | Cn1nnnc1SCSc1nnnn1C | 84%
28 | CN(CC(=O)Nc1ccc2c(c1)OCCO2)S(=O)(=O)c1ccc(Br)s1 | 90.5%
29 | CCn1c(=O)n(CC(=O)NCc2ccccc2OC)c(=O)c2ccccc21 | 95%
30 | O=C1NC(c2ccco2)Nc2ccccc21 (stereo not given) | 82.5%
31 | COCCNC(=O)C(c1ccc(C)o1)N(Cc1ccc(F)cc1)C(=O)Cn1nnc2ccccc21 (stereo not given) | 89.5%
32 | C=CCn1cnc2c(NCc3ccccc3)ncnc21 | 85.5%
33 | Cc1ccc2cc(CN(CC3CCCO3)S(=O)(=O)c3ccc4c(c3)OCCO4)c(=O)[nH]c2c1C (stereo not given) | 86.5%
34 | COc1ccccc1C1c2c(oc3ccc(Cl)cc3c2=O)C(=O)N1c1cc(C)on1 (stereo not given) | 86.5%
35 | CC(C)=CC/C=C1\CCC(C(=O)O)C(C(=O)O)C1 (stereo not given) | 114%
36 | COCCOC(=O)c1c(C)oc2ccc(NS(=O)(=O)c3ccc(F)cc3)cc12 | 85.5%
37 | Cc1ccc(C)c(N2CCN(C(=O)CCCn3c(=S)[nH]c4cc5c(cc4c3=O)OCO5)CC2)c1 | 73.5%
38 | CCC(C)N=C1SCC(C)(/C=N/O)S1 (stereo not given) | 97%
39 | CCSc1nc2ccccc2n1CC(N)=O | 102%
40 | C=CCn1c(SCC(=O)NC2CCCCC2)nnc1-c1sc(N)nc1C | 99.5%
